According to the supplement of paper PMC11732987, “Enantioselective OTUD7B fragment discovery through chemoproteomics screening and high-throughput optimisation” (Communications Chemistry, 2025):

How the values were obtained:
Test in all cases: log2 ratio of Biotin-Ahx-Ub-VS probe labelling (fragment/DMSO); higher = less target engagement (more negative = stronger competition), active = hit call of the paper (q ≤ 0.05, log2 ratio ≤ -1)
Details in all cases: compound concentration: 200 uM; treatment time: 3 h
USP34 = USP34 (UniProt Q70CQ2)
Outline: (§1)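 Global-median-normalised Spectronaut label-free quantities were compared by unpaired t-test, and values are average log2 ratios of fragment over vehicle. Only proteins with ≥2 unique peptides were used. HEK293T lysate (495 µg per sample) was treated in triplicate with fragment at 200 µM or vehicle for 3 h and then with Biotin-Ahx-Ub-VS at 0.5 µM final for 1 h. Labelled DUBs were then NeutrAvidin-enriched, digested with LysC and trypsin, and run by diaPASEF LC-MS/MS.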

USP36 = biological target: T1, USP36 (UniProt Q9P275)
T1 sequence (whole entry): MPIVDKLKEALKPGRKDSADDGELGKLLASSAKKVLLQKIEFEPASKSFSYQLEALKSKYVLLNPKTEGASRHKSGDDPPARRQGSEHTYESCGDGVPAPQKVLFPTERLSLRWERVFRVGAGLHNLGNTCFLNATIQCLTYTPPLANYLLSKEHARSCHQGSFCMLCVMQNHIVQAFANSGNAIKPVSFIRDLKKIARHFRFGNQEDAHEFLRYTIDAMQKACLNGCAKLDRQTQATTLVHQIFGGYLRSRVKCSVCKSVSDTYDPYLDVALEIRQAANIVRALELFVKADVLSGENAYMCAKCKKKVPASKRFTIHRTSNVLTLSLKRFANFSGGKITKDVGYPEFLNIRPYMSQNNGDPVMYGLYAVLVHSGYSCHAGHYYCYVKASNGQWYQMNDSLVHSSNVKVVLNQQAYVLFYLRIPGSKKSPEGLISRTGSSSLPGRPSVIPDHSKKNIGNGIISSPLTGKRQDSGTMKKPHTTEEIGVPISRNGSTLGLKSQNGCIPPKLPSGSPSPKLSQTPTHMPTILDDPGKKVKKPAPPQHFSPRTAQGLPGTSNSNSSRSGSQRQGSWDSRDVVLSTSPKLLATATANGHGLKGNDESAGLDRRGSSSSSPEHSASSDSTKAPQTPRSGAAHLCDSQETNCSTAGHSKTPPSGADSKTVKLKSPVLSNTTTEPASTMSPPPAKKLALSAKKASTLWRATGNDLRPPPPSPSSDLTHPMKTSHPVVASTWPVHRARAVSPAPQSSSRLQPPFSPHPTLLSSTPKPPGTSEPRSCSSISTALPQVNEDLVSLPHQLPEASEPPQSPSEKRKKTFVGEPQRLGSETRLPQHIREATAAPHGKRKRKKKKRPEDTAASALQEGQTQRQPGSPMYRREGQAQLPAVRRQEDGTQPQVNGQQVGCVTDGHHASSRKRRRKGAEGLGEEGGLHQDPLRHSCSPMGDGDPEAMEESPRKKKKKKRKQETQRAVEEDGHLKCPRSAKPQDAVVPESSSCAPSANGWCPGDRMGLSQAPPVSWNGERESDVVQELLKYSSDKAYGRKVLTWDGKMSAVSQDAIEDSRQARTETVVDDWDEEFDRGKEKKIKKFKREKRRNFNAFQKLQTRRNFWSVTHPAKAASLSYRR
Outline: as §1

USP38 = biological target: T2, USP38 (UniProt Q8NB14)
T2 sequence (whole entry): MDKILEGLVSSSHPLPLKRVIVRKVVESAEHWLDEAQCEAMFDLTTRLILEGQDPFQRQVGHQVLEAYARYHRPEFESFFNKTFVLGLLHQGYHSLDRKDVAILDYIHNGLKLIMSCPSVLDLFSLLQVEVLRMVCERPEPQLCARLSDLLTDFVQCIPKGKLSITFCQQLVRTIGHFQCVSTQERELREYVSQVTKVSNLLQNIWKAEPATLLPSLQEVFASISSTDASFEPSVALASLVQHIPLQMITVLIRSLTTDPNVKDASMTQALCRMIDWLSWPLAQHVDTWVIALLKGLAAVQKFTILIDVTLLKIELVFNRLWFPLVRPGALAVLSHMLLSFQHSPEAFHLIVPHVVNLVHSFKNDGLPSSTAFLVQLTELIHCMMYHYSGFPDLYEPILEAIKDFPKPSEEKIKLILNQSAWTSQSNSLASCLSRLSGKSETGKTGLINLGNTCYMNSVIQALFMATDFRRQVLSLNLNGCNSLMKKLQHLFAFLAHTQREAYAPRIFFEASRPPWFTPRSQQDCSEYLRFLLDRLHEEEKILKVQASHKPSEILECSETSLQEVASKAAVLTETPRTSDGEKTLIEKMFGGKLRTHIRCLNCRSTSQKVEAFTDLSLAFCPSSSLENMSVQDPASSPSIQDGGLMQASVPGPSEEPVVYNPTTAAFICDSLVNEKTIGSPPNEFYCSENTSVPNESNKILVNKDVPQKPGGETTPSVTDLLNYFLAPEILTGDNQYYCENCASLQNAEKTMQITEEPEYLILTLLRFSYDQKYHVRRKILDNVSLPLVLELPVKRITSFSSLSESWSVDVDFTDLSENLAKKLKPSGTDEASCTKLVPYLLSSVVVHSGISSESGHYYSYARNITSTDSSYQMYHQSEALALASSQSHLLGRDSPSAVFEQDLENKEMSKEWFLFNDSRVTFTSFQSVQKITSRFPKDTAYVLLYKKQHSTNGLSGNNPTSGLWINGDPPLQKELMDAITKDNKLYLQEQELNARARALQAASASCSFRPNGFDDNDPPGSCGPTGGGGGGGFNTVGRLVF
Outline: as §1

USP39 = biological target: T3, USP39 (UniProt Q53GS9)
T3 sequence (whole entry): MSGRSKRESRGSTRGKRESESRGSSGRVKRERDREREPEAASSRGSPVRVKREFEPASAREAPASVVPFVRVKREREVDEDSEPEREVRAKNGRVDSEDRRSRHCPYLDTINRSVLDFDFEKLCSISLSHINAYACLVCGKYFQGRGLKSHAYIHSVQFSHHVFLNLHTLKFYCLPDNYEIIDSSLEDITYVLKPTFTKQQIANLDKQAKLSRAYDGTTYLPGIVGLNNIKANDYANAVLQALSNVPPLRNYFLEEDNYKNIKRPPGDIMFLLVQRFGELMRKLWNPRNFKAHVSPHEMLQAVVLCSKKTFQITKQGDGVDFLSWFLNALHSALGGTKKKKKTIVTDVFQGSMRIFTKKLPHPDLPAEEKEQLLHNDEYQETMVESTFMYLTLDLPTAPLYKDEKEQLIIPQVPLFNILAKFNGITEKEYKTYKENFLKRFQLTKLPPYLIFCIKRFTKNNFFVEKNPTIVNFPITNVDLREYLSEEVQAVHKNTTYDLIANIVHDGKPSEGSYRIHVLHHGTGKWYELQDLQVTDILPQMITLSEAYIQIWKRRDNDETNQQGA
Outline: as §1

USP4 = biological target: T4, USP4 (UniProt Q13107)
T4 sequence (whole entry): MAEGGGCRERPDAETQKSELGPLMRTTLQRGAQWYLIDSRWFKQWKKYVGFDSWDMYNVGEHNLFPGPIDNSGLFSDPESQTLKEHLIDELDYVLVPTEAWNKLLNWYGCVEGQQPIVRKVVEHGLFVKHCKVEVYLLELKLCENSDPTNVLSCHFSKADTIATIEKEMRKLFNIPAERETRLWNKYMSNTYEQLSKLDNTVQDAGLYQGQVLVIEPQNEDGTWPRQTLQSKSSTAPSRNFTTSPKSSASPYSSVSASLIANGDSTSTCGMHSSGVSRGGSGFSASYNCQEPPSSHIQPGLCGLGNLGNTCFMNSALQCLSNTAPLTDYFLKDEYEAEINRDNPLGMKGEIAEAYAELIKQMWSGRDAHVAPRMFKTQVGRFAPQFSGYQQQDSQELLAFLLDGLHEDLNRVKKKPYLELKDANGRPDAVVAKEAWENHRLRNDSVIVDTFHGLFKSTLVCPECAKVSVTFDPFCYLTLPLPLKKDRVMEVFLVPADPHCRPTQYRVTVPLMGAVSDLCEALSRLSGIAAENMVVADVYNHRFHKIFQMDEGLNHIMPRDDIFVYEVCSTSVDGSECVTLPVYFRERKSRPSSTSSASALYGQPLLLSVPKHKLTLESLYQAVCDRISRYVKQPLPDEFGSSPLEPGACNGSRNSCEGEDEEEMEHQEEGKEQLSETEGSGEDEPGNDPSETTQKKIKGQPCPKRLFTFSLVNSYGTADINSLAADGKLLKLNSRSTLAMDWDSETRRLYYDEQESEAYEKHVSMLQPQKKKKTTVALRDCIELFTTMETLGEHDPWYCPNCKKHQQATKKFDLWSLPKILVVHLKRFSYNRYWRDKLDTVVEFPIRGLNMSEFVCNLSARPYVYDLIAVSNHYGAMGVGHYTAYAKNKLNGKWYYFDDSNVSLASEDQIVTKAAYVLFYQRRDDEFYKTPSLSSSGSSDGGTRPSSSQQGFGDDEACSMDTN
Outline: as §1

Measured: log2 ratio of Biotin-Ahx-Ub-VS probe labelling

Sequence of USP34 (Q70CQ2 whole entry, the tested form may be a part): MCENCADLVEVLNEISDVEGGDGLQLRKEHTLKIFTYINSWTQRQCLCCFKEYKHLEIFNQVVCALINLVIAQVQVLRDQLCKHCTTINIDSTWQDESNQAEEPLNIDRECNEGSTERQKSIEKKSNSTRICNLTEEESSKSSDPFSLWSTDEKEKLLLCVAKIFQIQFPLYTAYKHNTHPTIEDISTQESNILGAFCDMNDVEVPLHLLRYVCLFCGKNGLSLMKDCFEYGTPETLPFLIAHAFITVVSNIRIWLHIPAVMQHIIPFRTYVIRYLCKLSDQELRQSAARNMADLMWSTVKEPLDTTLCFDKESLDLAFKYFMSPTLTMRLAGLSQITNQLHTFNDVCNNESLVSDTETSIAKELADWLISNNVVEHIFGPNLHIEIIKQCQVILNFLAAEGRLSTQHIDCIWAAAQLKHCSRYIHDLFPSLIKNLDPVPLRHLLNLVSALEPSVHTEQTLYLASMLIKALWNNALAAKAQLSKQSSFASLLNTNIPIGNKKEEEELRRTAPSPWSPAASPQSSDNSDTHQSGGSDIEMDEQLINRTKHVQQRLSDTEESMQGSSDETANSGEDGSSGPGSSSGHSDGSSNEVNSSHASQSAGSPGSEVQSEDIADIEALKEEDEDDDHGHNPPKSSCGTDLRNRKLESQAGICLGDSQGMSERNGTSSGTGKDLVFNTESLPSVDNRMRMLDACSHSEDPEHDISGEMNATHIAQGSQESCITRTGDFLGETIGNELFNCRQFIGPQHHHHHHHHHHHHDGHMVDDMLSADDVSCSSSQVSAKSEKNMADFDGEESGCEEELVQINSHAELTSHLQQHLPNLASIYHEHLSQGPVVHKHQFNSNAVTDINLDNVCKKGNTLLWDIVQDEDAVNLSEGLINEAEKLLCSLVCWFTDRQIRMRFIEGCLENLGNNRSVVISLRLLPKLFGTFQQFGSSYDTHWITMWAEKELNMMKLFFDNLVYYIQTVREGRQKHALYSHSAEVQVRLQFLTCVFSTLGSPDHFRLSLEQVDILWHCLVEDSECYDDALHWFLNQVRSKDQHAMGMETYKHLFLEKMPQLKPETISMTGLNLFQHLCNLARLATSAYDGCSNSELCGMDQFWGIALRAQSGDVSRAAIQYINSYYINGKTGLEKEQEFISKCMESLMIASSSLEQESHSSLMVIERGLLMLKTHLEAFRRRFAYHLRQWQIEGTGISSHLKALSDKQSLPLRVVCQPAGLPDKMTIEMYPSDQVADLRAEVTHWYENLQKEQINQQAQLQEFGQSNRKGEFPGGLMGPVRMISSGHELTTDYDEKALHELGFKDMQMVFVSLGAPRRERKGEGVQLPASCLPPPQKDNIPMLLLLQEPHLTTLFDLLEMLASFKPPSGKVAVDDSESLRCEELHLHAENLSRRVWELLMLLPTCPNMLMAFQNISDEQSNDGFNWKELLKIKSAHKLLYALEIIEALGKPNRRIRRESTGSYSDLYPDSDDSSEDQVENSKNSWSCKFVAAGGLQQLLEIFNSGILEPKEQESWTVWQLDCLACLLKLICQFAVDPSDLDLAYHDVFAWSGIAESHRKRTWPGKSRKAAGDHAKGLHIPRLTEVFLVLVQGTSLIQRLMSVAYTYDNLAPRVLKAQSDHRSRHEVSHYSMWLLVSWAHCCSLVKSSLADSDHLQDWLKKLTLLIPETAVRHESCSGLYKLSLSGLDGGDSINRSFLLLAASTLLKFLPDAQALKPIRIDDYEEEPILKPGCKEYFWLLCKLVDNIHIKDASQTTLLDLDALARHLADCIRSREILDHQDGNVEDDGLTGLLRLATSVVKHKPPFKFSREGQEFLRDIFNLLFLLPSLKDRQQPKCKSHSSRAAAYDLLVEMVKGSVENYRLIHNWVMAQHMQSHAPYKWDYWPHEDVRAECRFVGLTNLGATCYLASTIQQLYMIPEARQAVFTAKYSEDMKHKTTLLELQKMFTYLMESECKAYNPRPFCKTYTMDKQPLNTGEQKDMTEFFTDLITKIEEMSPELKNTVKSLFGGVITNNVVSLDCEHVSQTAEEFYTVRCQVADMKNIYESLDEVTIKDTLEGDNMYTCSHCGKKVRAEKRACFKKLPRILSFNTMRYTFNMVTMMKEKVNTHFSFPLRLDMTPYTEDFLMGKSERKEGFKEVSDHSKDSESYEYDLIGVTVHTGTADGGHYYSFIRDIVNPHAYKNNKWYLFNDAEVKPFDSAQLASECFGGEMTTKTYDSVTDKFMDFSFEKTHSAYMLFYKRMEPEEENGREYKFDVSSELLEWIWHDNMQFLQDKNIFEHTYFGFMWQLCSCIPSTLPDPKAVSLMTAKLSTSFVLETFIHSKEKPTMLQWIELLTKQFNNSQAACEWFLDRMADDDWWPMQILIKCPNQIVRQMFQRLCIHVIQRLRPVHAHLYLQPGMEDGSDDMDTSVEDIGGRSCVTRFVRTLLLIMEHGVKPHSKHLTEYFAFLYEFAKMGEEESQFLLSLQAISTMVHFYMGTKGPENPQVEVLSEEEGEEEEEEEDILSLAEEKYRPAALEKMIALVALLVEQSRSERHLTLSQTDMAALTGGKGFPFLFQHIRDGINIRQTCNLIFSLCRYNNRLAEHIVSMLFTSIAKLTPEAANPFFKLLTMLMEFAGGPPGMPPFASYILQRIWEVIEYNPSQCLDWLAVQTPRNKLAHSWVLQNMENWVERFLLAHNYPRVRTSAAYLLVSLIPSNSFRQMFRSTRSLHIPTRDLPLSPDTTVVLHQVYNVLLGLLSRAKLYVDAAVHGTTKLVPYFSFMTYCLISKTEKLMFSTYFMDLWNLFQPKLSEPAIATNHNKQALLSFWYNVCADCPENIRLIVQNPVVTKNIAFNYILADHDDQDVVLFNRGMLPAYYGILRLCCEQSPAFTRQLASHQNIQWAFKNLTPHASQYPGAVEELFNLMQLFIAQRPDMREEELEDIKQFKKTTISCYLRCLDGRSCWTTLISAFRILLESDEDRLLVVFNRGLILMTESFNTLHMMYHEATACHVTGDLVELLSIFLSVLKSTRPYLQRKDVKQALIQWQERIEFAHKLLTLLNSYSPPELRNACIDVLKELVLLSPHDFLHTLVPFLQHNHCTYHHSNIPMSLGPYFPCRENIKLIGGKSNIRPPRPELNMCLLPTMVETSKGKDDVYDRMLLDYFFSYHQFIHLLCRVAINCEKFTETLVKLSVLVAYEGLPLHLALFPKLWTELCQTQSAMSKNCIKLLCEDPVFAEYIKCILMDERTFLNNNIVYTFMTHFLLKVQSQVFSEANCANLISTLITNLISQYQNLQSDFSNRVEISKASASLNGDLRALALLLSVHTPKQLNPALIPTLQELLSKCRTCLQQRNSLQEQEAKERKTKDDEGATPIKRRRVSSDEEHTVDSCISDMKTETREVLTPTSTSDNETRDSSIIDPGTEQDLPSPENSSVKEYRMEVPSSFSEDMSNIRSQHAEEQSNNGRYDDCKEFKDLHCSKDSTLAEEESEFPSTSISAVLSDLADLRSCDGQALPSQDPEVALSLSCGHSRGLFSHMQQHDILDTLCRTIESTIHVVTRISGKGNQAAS

O=C(CCl)NC(Cn1ccccc1=O)c1ccccc1 (stereo not given)
inactive: USP34 -0.106 | USP36 0.132 | USP38 -0.000312 | USP39 -0.0137 | USP4 -0.127
